Data reported in PubChem BioAssay (NCATS).
Results filed as inconclusive are left out. Active and inactive are the calls of the source. Unless noted, calls come from the whole dose curve; as a rule, active = well fitted curve in the direction sought with a large enough effect; inconclusive = small, poorly fitted or top-dose-only effect, or another doubt; inactive = no such curve, though single readings can be large; an effect the other way counts as inactive or inconclusive.

Key:
[1] = Cell Viability - LYMP2-008 (AID 980);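 note: cells exposed to compound for 24 h at 37 °C; % is set by controls: 0 for no effect and ±100 for the full control effect; nearly all actives have a fitted effect of over 60% in size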
How it was run: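 Acute cytotoxicity is scored as concentration-dependent loss of cellular ATP in a human lymphoblastoid line after 24 hr treatment at 37 C. ATP is quantified by luciferase luminescence.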

[2] = Cell Viability - LYMP2-010 (AID 981);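 note: cells exposed to compound for 24 hours at 37 °C; % is set by controls: 0 for no effect and ±100 for the full control effect; nearly all actives have a fitted effect of over 55% in size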
How it was run: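 Acute toxicity is scored as a concentration-dependent loss of cellular ATP in human lymphoblastoid cells after 24 hr compound exposure in complete medium. Tetraoctylammonium bromide is the positive control.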

[3] = Cell Viability - LYMP2-012 (AID 982);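 note: cellular ATP by luciferase luminescence where a drop means cytotoxicity; cells exposed to compound for one day before reading; 0% = DMSO only and full loss = 92 µM tetraoctylammonium bromide; nearly all actives have a fitted effect of over 55% in size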
[4] = Cell Viability - LYMP2-014 (AID 983);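 note: cells exposed to compound for 24 h at 37 °C; plate controls were DMSO only for no effect and 92 µM tetraoctylammonium bromide for full effect; nearly all actives have a fitted effect of over 50% in size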
How it was run: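 Decrease in intracellular ATP after 24 hr treatment at 37 C, measured by luciferase luminescence, indicated cytotoxicity. Concentration-response data were fitted with the standard Hill equation to give AC50.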

[5] = Cell Viability - LYMP2-016 (AID 984);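 note: cells exposed to compound for 24 hours at 37 °C; % is set by controls: 0 for no effect and ±100 for the full control effect; nearly all actives have a fitted effect of over 55% in size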
How it was run: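 Cells were seeded at 2500 per well and rested 5 hr before a 24 hr compound exposure at 37 C. Viability was then gauged as cellular ATP by luciferase luminescence, with AC50 values fitted to the Hill equation.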

[6] = Cell Viability - LYMP2-020 (AID 986);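 note: cells exposed to compound for 24 h at 37 °C; plate controls were DMSO only for no effect and tetraoctylammonium bromide at 92 µM for full effect; nearly all actives have a fitted effect of over 55% in size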
How it was run: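 Acute cytotoxicity in a human lymphoblastoid line is scored as a concentration-dependent fall in cellular ATP after 24 hr at 37 C in complete medium. The positive control is tetraoctylammonium bromide, and potency is given as Hill-fit AC50.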

[7] = Cell Viability - LYMP2-022 (AID 987)
How it was run: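 Acute toxicity in a human lymphoblastoid line is scored as decreased intracellular ATP after 24 hr compound treatment at 37 C. ATP is measured by CellTiter-Glo luminescence; curves are fitted with the Hill equation to give AC50.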

[8] = Cell Viability - LYMP2-024 (AID 988);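 note: plate controls were DMSO only for no effect and 92 µM tetraoctylammonium bromide for full effect; nearly all actives have a fitted effect of over 60% in size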
How it was run: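 Acute toxicity is measured as concentration-dependent loss of intracellular ATP in a human lymphoblastoid line treated 24 hours at 37 C. Luciferase luminescence quantifies ATP; AC50 values come from standard Hill-equation modelling.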

[9] = Cell Viability - LYMP2-026 (AID 989);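 note: cells exposed to compound for 24 h at 37 °C; % is set by controls: 0 for no effect and ±100 for the full control effect; nearly all actives have a fitted effect of over 50% in size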
How it was run: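 Concentration-dependent loss of intracellular ATP in human lymphoblastoid cells after 24 hr at 37 C, quantified by luciferase luminescence. AC50 derived from standard Hill equation.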

[10] = Cell Viability - LYMP1-002 - Assay at 24 hr (AID 993); note: % is set by controls: 0 for no effect and ±100 for the full control effect
How it was run: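 qHTS, LYMP1-002 lymphoblastoid, 24 h cpd, 37 C, CellTiter-Glo ATP luminescence; AC50 via Hill eq.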

[11] = Cell Viability - LYMP1-002 - Assay at 40 hr (AID 994);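 note: 0% = DMSO only and full inhibition = 92 µM tetraoctylammonium bromide; nearly all actives have a fitted effect of over 60% in size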
How it was run: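 Viability in the human lymphoblastoid line was measured as intracellular ATP via CellTiter-Glo after 40 hr compound exposure. Tetraoctylammonium bromide served as positive control.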

[12] = qHTS Assay for Lipid Storage Modulators (AID 1519; calls by dose curve; for activity change, negative = inhibition: % is set by controls: 0 for no effect and ±100 for the full control effect); settings: Drosophila S3 cells, BODIPY lipid droplet/cell ratio, laser cytometry, cells loaded with oleic acid
How it was run: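 Cells seeded at 5,000 per well were treated with compounds over a concentration series and loaded with oleic acid (400 uM, as added). Lipid droplet fluorescence (488 nm excitation, 500-530 nm channel) was read by laser-scanning cytometry and normalized to 20 uM Triacsin C.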

[13] = Counterscreen for APE1 Inhibitors: Fluorescent Dye Displacement Validation Assay (AID 1707);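 note: plate controls were ThO with dsDNA and no compound for no effect and ThO without dsDNA for full effect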
How it was run: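 Compounds are scored by their ability to displace Thiazole Orange (250 nM) from a 50 nM TAMRA-tagged duplex bearing a tetrahydrofuran abasic site. Buffer is 50 mM Tris-HCl pH7.5, 50mM NaCl, 2 mM MgCl2, 0.01% Tween-20.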

[14] = target: Alpha-galactosidase A (Homo sapiens) (UniProt P06280); test: Counterscreen for Glucocerebrosidase Inhibitors: qHTS Assay for Human alpha-Galactosidase at pH 4.5 (AID 992); note: 0% is about no effect
How it was run: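 Quantitative HTS: compounds tested from 0.7 nM up to 77 uM against 2 nM enzyme with 80 uM 4-MU alpha-D-galactopyranoside. The 20 min room-temperature reaction is stopped with 1M NaOH/1M glycine, pH 10.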

[15] = target: alpha-glucosidase (Oryza sativa, rice) (UniProt Q653V4); test: Counterscreen for Glucocerebrosidase Inhibitors: qHTS Assay for Rice alpha-Glucosidase at pH 5.0 (AID 997);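 note: 0% = full activity with enzyme and -100% = basal without enzyme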
How it was run: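 Rice alpha-glucosidase (4 nM final) with 400 uM 4-methylumbelliferyl-alpha-D-glucopyranoside in citrate buffer pH 5.0, 20 min at room temperature, stopped at pH 10; fluorescence 365/440 nm, compounds 0.7 nM–77 uM, AC50 from Hill fits.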

[16] = target: DNA repair nuclease/redox regulator APEX1 (Homo sapiens) (UniProt P27695); test: qHTS Validation Assay for Inhibitors of the Human Apurinic/apyrimidinic Endonuclease 1 (APE1) (AID 1705;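 note: TAMRA fluorescence gain over two minutes as APE1 cuts a quenched THF abasic duplex; % is set by controls: 0 for no effect and ±100 for the full control effect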)
How it was run: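 qHTS, 1536-well. APE1 + cpd 15 min RT → 50 nM TAMRA/BHQ-2 THF-abasic dsDNA substrate → kinetic fluorescence, 3 reads/60 s; delta(read3−read1) = reaction progress. No-enzyme buffer = negative control.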

[17] = qHTS for differential inhibitors of proliferation of Plasmodium falciparum line 7G8 (AID 1815);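 note: potency is the fitted concentration of half-maximal effect; parasite growth measured after three days of incubation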
[18] = qHTS for differential inhibitors of proliferation of Plasmodium falciparum line GB4 (AID 1816); settings: Potency: Plasmodium falciparum GB4 proliferation inhibition;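 note: potency is the fitted concentration of half-maximal effect; parasite growth measured after 72 h incubation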
[19] = qHTS for differential inhibitors of proliferation of Plasmodium falciparum line 3D7 (AID 1876); note: potency is the fitted concentration of half-maximal effect
[20] = measured here: cell count channel max response
[21] = measured here: lipid channel max response

Sequence of DNA repair nuclease/redox regulator APEX1 (Homo sapiens) (P27695 whole entry, looked up): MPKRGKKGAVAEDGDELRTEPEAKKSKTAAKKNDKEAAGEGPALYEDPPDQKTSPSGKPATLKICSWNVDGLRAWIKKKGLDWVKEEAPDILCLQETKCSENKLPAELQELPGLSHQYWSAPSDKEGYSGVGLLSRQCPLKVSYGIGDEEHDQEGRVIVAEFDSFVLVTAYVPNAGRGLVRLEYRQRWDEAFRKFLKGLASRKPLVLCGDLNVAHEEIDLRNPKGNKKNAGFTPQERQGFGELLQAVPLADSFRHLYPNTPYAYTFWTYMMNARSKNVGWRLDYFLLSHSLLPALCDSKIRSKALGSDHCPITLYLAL
Sequence of Alpha-galactosidase A (Homo sapiens) (P06280 whole entry, looked up): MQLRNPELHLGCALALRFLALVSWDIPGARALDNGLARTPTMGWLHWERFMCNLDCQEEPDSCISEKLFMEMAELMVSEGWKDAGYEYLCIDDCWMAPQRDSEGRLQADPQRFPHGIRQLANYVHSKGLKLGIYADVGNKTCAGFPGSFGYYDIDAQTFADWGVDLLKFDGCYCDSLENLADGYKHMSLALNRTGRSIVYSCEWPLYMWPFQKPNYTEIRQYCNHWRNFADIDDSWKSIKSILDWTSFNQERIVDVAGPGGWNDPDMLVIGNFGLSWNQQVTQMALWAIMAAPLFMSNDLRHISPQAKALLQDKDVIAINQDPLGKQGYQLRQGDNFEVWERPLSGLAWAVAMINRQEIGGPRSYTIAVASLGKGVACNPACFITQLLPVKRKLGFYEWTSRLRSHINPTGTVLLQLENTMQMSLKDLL

Oc1cccc(O)c1
10.3%: max response [12, 20]
16.6%: max response [12, 21]
inactive: Potency [1] | Potency [2] | outcome [3] | outcome [4] | Potency [5] | Potency [6] | Potency [7] | outcome [8] | Potency [9] | Potency [10] | Potency [11] | activity change, negative = inhibition ([12]; at 57.5 µM (top of the series)) 4.72%

CCCCOC(=O)c1ccc(O)cc1
-4.1%: max response [12, 21]
inactive: Potency [1] | Potency [2] | outcome [3] | outcome [4] | Potency [5] | Potency [6] | Potency [7] | outcome [8] | Potency [9] | Potency [10] | Potency [11] | activity change, negative = inhibition ([12]; at 25.7 µM (top of the series)) -2.55%
-1.21%: max response [12, 20]

CC[C@H]1CN2CCc3cc(OC)c(OC)cc3[C@@H]2C[C@@H]1C[C@H]1NCCc2cc(OC)c(OC)cc21
inactive: Potency [13]

CN(C)CCCN1c2ccccc2Sc2ccc(Cl)cc21
inactive: outcome [14] | outcome [15] | Potency [16] | Potency [13]
active: Potency [17] 4.47 µM | Potency [18] 11.2 µM | Potency [19] 4.47 µM

Cc1cc2nc3c(=O)[nH]c(=O)nc-3n(C[C@H](O)[C@H](O)[C@H](O)CO)c2cc1C
inactive: Potency [1] | Potency [2] | outcome [3] | outcome [4] | Potency [5] | Potency [6] | Potency [7] | outcome [8] | Potency [9] | Potency [10] | Potency [11]

C[C@]12CC[C@@H]3c4ccc(O)cc4CC[C@H]3[C@@H]1CCC2=O
active: Potency [17] 3.98 µM
inactive: outcome [14] | outcome [15] | Potency [16] | Potency [13]

[Cl][In]([Cl])[Cl]
inactive: Potency [1] | Potency [2] | outcome [3] | outcome [4] | Potency [5] | Potency [6] | Potency [7] | outcome [8] | Potency [9] | Potency [10] | Potency [11]

CCCCCCCCCCCCOS(=O)(=O)O
inactive: Potency [1] | Potency [2] | outcome [3] | outcome [4] | Potency [5] | Potency [6] | Potency [7] | outcome [8] | Potency [9] | Potency [10] | Potency [11]

CNC(=O)Oc1ccc2c(c1)[C@]1(C)CCN(C)[C@@H]1N2C
inactive: Potency [16] | Potency [13]

CN(C)CCOC(C)(c1ccccc1)c1ccccn1 (stereo unspecified)
-15.9%: max response [12, 20]
-9.47%: max response [12, 21]
inactive: activity change, negative = inhibition ([12]; at 57.5 µM (top of the series)) 3.29% | Potency [16] | Potency [13]
active: Potency [18] 6.31 µM

O=C1c2c(O)cccc2Cc2cccc(O)c21
20.2%: max response [12, 21]
inactive: Potency [1] | Potency [2] | outcome [3] | outcome [4] | Potency [5] | Potency [6] | Potency [7] | outcome [8] | Potency [9] | Potency [10] | Potency [11] | activity change, negative = inhibition ([12]; at 57.5 µM (top of the series)) 2.53%
14.4%: max response [12, 20]

O=C1O[C@H]([C@@H](O)CO)C(O)=C1O
inactive: Potency [1] | outcome [3] | outcome [4] | Potency [5] | Potency [6] | Potency [7] | outcome [8] | Potency [9] | Potency [10] | Potency [11]

CSc1ccc2c(c1)N(CCC1CCCCN1C)c1ccccc1S2 (stereo unspecified)
inactive: Potency [16] | Potency [13]
active: Potency [17] 4.47 µM | Potency [18] 3.98 µM | Potency [19] 8.91 µM
